Each structure is given as a SMILES string. Inconclusive results are not listed. Entries that show only a call come without a potency. Calls of active or inactive are those of the source. Calls come from the whole dose curve; as a rule, active = well fitted cell-killing curve with a large enough effect in the repeat runs; inconclusive = weak or mixed curves, or effect the other way; inactive = no such curve, though single readings can be large or run the other way.

This assay in a line: qHTS assay to identify small molecule agonists of the RXR signaling pathway - cell viability counter screen (AID 1159529). Note: nearly all actives have a fitted effect of over 50% in size. The settings on record: RXR-alpha-bla HEK293T viability, CellTiter-Glo, 16 h; series mostly up to 76.8 µM. From the text:
National Center for Advancing Translational Sciences [NCATS]
NIH Chemical Genomics Center [NCGC]
U.S. Environmental Protection Agency [EPA]
National Institutes of Environmental Health Sciences [NIEHS]
National Toxicology Program [NTP]
U.S. Food and Drug Administration [FDA]
The Retinoid X receptor (RXR), a nuclear hormone receptor expressed in liver, spleen, placenta, epidermis, central nervous system. These receptors are able to form homo and heterodimers with other nuclear receptors and due to this heterodimerizing ability, RXR functions as master regulators producing diverse physiological effects. Three subtypes of RXR exist; alpha, beta and gamma. Retinoid X receptor alpha (RXR-alpha) has potential roles in metabolic signaling pathways, skin alopecia, dermal cysts, cardiac development, insulin sensitization etc. Therefore screening environmental chemicals on RXR-alpha signaling can be used for the studies focused on such therapeutic applications. For quantification of RXR-alpha ligands signaling, GeneBLAzer RXR alpha-UAS-bla HEK 293T (Life Technologies, Carlsbad, CA) cells containing a beta-lactamase reporter-gene under control of Retinoid X receptor-alpha response element were used to screen Tox21 10K library. The cytotoxicity of the Tox21 compound library against the RXR-alpha HEK 293T cell line was tested in parallel by measuring cell viability using CellTiter-Glo assay (Promega Corporation, Madison, WI) in the same wells.
Tox21 Assay Protocol Summary:
RXR-alpha HEK 293T cells were dispensed at 2,000 cells/6 uL of assay medium containing 2% charcoal-stripped FBS using a Multidrop Combi (ThermoFisher Scientific, Waltham, MA) dispenser. The assay was performed in black wall/clear-bottom 1536-well plates (Greiner Bio-One North America Inc. Monroe, NC). Tetraoctyl ammonium bromide was used as a positive control in the cytotoxicity screen. After the assay plates were incubated at 37 C and 5% CO2 for 5 hr, 23 nL of compounds dissolved in DMSO, positive control or DMSO only were transferred to the assay plate by a Pintool station (Kalypsys, San Diego, CA). The assay plates were incubated at 37 C and 5% CO2 for 16 hr. One uL of LiveBLAzer B/G FRET substrate (Life Technologies) was added using a Flying Reagent Dispenser (FRD) (Aurora Discovery, San Diego, CA) and the plates were incubated at room temperature for 2 hr. Fluorescence intensity (405 nm excitation, 460/530 nm emission) was measured using an Envision plate reader (PerkinElmer, Shelton, CT). For cytotoxicity, 4 uL/well of CellTiter-Glo reagent was added into the assay plates using an FRD. After 30 min incubation at room temperature, the luminescence intensity was measured using a ViewLux plate reader (PerkinElmer).
In general terms: In qHTS, concentration-response curves come from the screen itself.
Regarding `CC(=O)c1cnccn1`, the Potency result was “inactive”.

For the compound `CCN[C@@H]1C[C@H](N)[C@@H](OC2OC(CN)=CCC2N)[C@H](O)[C@H]1O[C@H]1OC[C@](C)(O)[C@H](NC)[C@H]1O` (stereo not given in full), the activity change, negative = cytotoxicity was -0.24% [at 0.29 µM] (inactive).

On to `CC(=O)c1ccc2ccccc2c1`, for which the Potency entry is “inactive”.

As for `CCCCCCC1CCC(=O)O1` (stereo not given), the Potency result was “inactive”.

As for `COc1c(N2CCNC(C)C2)c(F)cc2c(=O)c(C(=O)O)cn(C3CC3)c12` (stereo not given), the Potency result was “inactive”.

For the compound `CO[C@@]1(NC(=O)CSC[C@@H](N)C(=O)O)C(=O)N2C(C(=O)O)=C(CSc3nnnn3C)CS[C@@H]21`, the Potency entry is “inactive”.

In the case of `CN(C)CCN(C)CCN(C)C`, the Potency entry was “inactive”.

Consider `CC(C)CCCO`, for which the Potency result is “inactive”.

Turning to `CCCc1nn(C)c2c(=O)[nH]c(-c3cc(S(=O)(=O)N4CCN(C)CC4)ccc3OCC)nc12`, the Potency entry was “inactive”.

In the case of `CCCO[Si](OCCC)(OCCC)OCCC`, the Potency entry is “inactive”.

As for `O=C(O)CC(C(=O)O)S(=O)(=O)O` (stereo not given), the Potency entry was “inactive”.

On to `CCN(Cc1ccccc1)c1ccccc1`, for which the Potency entry was “inactive”.

Regarding `CN(C)CCCN(C)CCCN(C)C`, the Potency result was “inactive”.

Take `C=C(C)C(=O)OCC(O)CO` (stereo not given): the Potency entry was “inactive”.

As for `c1ccc(CCc2ccccc2)cc1`, the Potency entry was “inactive”.

With `CCOC(=O)CCC(=O)OCC`, the Potency result is “inactive”.

In the case of `O=S(=O)(O)c1cccc2c(S(=O)(=O)O)cccc12`, the Potency entry was “inactive”.

Consider `CCCCCCCCCCCCCCCCCCO`, for which the Potency result is “inactive”.

As to `C=COC(=O)C(C)(CC)CCC(C)C` (stereo not given), the Potency result is “inactive”.

Take `COC(=O)C1=C(C)NC(C)=C(C(=O)OC(C)C)C1c1cccc2nonc12` (stereo not given): the Potency entry was “inactive”.

On to `Cc1cc(C)c(N=Nc2c(O)c(S(=O)(=O)O)cc3cc(S(=O)(=O)O)ccc23)cc1C`, for which the activity change, negative = cytotoxicity was -2.64% [at 6.97 µM] (inactive).

As to `CO/N=C(\C(=O)N[C@@H]1C(=O)N2C(C(=O)O)=C(CSc3nc(=O)c(O)nn3C)CS[C@H]12)c1csc(N)n1`, the Potency result is “inactive”.

Consider `CCCCOCCOC(=O)COc1cc(Cl)c(Cl)cc1Cl`, for which the Potency result was “inactive”.

As to `CCCC(=O)O[C@]1(C(=O)CC)CC[C@H]2[C@@H]3CCC4=CC(=O)CC[C@]4(C)[C@H]3[C@@H](O)C[C@@]21C`, the Potency entry is “inactive”.

With `CC(C)(C#N)Nc1nc(Cl)nc(NC2CC2)n1`, the Potency entry is “inactive”.

For the compound `CCOC(=O)c1ccccc1`, the Potency result is “inactive”.

As for `CC(=O)Oc1cccc(C)c1`, the Potency result was “inactive”.

In the case of `COC(=O)Nc1ccc(Cl)c(Cl)c1`, the Potency entry is “inactive”.

In the case of `CC(C)C(=O)OC(=O)C(C)C`, the Potency result was “inactive”.

Consider `Clc1cc(Cl)c(Cl)nc1Cl`, for which the Potency entry is “inactive”.

For the compound `CN(C)CCCCCCN(C)C`, the Potency entry was “inactive”.

For `CC(=O)c1ccccc1[N+](=O)[O-]`, the Potency result was “inactive”.

Turning to `CC1=NS(=O)(=O)c2cc(Cl)ccc2N1`, the Potency result was “inactive”.

Take `C=C[Si](OC(C)=O)(OC(C)=O)OC(C)=O`: the Potency entry was “inactive”.

With `CC(C)=CCC/C(C)=C/C#N`, the Potency entry was “inactive”.

On to `CC[N+](C)(CC)CCOC(=O)C1c2ccccc2Oc2ccccc21`, for which the Potency result was “inactive”.

Consider `NCCCC[C@H](N[C@@H](CCc1ccccc1)C(=O)O)C(=O)N1CCC[C@H]1C(=O)O`, for which the Potency result is “inactive”.

For `CC(=O)C1CCCCC1=O` (stereo not given), the Potency entry is “inactive”.

As for `C[C@@H]1C[C@H]2[C@@H]3C[C@H](F)C4=CC(=O)C(Cl)=C[C@]4(C)[C@@]3(F)[C@@H](O)C[C@]2(C)[C@@]1(O)C(=O)CO`, the Potency result was “inactive”.

On to `O=C(O)CNC(=O)c1ccc(CO)o1`, for which the Potency entry is “inactive”.
